Assay results as given in PubChem BioAssay (EPA / NIEHS).
Values joined by “and” are separate entries in the source; they are usually repeats but may differ in a detail not shown here. Equal entries are not always repeated. Inconclusive results are not listed. A structure can be active in one record and inactive in another. Active and inactive are the calls of the source. Rule for the calls: active = hit-call score of the fitted dose curve at least 0.9, where 1 is the maximum; inconclusive = response in the unintended direction; inactive = score below 0.9.

test system: not listed separately; experiment: ATG_XTT_Cytotoxicity: Cytotoxicity Assessment in the Attagene TRANS-FACTORIAL HepG2 Assay (AID 2283584);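 for AC50: cells exposed to compound for 24 h before reading; active means loss of viability signal versus DMSO baseline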
Procedure, shortened: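 HepG2 human liver cells, transiently transfected with multiple GAL4-UAS reporter units, were dosed and read at 24 h by XTT as cell number. Loss of signal was fitted relative to DMSO negative control baseline.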

Q: Which outcome does the source give for `CN(C)C(=S)S` here?
A: Its outcome is “inactive”.

Q: For `OCCN(CCO)CCO`, which outcome is on record?
A: The outcome was “inactive”.

Q: For `CC(C)O.CC(C)O.OCCN(CCO)CCO.OCCN(CCO)CCO.[Ti]`, which outcome is on record?
A: The outcome was “inactive”.

Q: For `CCCCCCCCCCCCc1cccc(S(=O)(=O)O)c1`, which AC50 is on record?
A: Its AC50 is 139 µM (active).

Q: With `CC(C)(C)c1ccccc1O` as the compound, how does the outcome read?
A: Its outcome is “inactive”.

Q: For `N#Cc1cccnc1`, which outcome is on record?
A: The outcome was “inactive”.

Q: With `COc1ccccc1N` as the compound, how does the outcome read?
A: The outcome was “inactive”.

Q: For `Oc1cc(Cl)c(Cl)cc1Cl`, which outcome is on record?
A: The outcome was “inactive”.

Q: For `Cc1cc(C)cc(C)c1`, which outcome is on record?
A: The outcome was “inactive”.

test system: not listed separately; experiment: TOX21_p53_BLA_p2_viability: Viability Assessment in the Tox21 HCT-116 p53 Agonism Beta-lactamase Assay, Phase 2 (AID 2283591);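 note: compound exposure lasted 16 h at 37 °C; actives lower the ATP signal meaning cytotoxicity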
Procedure, shortened: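 HCT116 p53-bla cells, 4000/well, dosed after 5 h plating (217-fold dilution of DMSO stocks) and incubated 16 h at 37C. Viability taken as cellular ATP by CellTiter-Glo luminescence after 30 min RT; signal loss marks cytotoxicity.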

Q: With `c1ccc2c(c1)Oc1ccccc1O2` as the compound, how does the outcome read?
A: The outcome was “inactive”.

Q: With `CC(C)C(C)(N)C#N` (stereo not given) as the compound, how does the outcome read?
A: Its outcome is “inactive”.

Q: For `CC(C)=CC1C(C(=O)OCc2cccc(Oc3ccccc3)c2)C1(C)C` (stereo not given), which outcome is on record?
A: The outcome was “inactive”.

Q: With `O=NN1CCCCCC1` as the compound, how does the outcome read?
A: Its outcome is “inactive”.

Q: For `CCC[CH2][Sn]([Cl])([Cl])[CH2]CCC`, which AC50 is on record?
A: Its AC50 is 552 nM (active) and 2.76 µM (active).

Q: For `O=C=Nc1ccc(Cl)cc1`, which outcome is on record?
A: The outcome was “inactive”.

Q: With `OCCCCO` as the compound, how does the outcome read?
A: The outcome was “inactive”.

Q: With `CC(C)(c1ccccc1)c1cc(-n2nc3ccccc3n2)c(O)c(C(C)(C)c2ccccc2)c1` as the compound, how does the outcome read?
A: The outcome was “inactive”.

Q: Which outcome does the source give for `CCCCC(CC)C(=O)Cl` (stereo not given) here?
A: Its outcome is “inactive”.

Q: Which outcome does the source give for `O=C(Cc1ccccc1)OCCc1ccccc1` here?
A: The outcome was “inactive”.

Q: With `c1ccc(-c2cccc(-c3ccccc3)c2)cc1` as the compound, how does the outcome read?
A: Its outcome is “inactive”.

Q: With `Nc1ccc(Br)cc1` as the compound, how does the outcome read?
A: Its outcome is “inactive”.

Q: Which outcome does the source give for `C=C(C)C(=O)OCC(CC)CCCC` (stereo not given) here?
A: Its outcome is “inactive”.

Q: Which outcome does the source give for `O=[N+]([O-])c1cc([As](=O)(O)O)ccc1O` here?
A: Its outcome is “inactive”.

Q: With `Cc1cccc(N=Nc2ccc(N(C)C)cc2)c1` as the compound, how does the outcome read?
A: The outcome was “inactive”.

Q: Which outcome does the source give for `O=C(NC(=O)c1c(F)cccc1F)Nc1cc(Cl)c(F)c(Cl)c1F` here?
A: Its outcome is “inactive”.

Q: With `CC(C=O)Cc1ccc2c(c1)OCO2` (stereo not given) as the compound, how does the outcome read?
A: The outcome was “inactive”.

target: Cellular tumor antigen p53 (Homo sapiens) (UniProt P04637); experiment: TOX21_p53_BLA_p2_ratio: Tox21 HCT-116 p53 Agonism Beta-lactamase Assay, Ratio, Phase 2 (AID 2283592)
Sequence (P04637 whole entry, looked up): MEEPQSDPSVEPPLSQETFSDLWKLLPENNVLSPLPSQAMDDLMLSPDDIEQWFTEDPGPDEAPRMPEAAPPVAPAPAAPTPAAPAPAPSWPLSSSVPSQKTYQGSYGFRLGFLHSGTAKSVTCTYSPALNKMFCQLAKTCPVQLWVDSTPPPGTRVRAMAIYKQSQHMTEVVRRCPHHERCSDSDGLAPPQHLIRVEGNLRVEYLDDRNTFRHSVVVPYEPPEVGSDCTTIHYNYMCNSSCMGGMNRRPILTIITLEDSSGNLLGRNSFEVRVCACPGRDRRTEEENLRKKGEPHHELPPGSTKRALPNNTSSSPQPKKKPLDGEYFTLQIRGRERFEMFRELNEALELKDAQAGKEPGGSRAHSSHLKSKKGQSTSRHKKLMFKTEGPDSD
Procedure, shortened: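 HCT116 cells carrying a p53-responsive beta-lactamase reporter were plated, incubated 5 h at 37C, then dosed with compounds in DMSO (217-fold dilution) for 16 h. CCF4-AM substrate was added for 2 h at room temperature; the 460/530 nm emission ratio gave gain-of-signal activity relative to DMSO.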

Q: With `c1ccc2c(c1)Oc1ccccc1O2` as the compound, how does the outcome read?
A: Its outcome is “inactive”.

Q: With `Nc1nc(N)nc(Cl)n1` as the compound, how does the outcome read?
A: Its outcome is “inactive”.

Q: For `CC(C)C(C)(N)C#N` (stereo not given), which outcome is on record?
A: Its outcome is “inactive”.

Q: Which outcome does the source give for `OC[P+](CO)(CO)CO` here?
A: The outcome was “inactive”.

Q: With `C#CCO` as the compound, how does the outcome read?
A: Its outcome is “inactive”.

Q: Which outcome does the source give for `O=NN1CCCCCC1` here?
A: The outcome was “inactive”.

Q: With `CCC[CH2][Sn]([Cl])([Cl])[CH2]CCC` as the compound, how does the AC50 read?
A: Its AC50 is 1.59 µM (active) and 14.3 µM (active).

Q: With `CCCCOC(=O)COC(=O)c1ccccc1C(=O)OCCCC` as the compound, how does the outcome read?
A: Its outcome is “inactive”.

Q: For `CC(c1ccc(O)cc1)c1ccc(O)cc1`, which outcome is on record?
A: The outcome was “inactive”.

Q: For `CC(C)(c1ccccc1)c1cc(-n2nc3ccccc3n2)c(O)c(C(C)(C)c2ccccc2)c1`, which outcome is on record?
A: The outcome was “inactive”.

Q: Which outcome does the source give for `O=C(Cc1ccccc1)OCCc1ccccc1` here?
A: Its outcome is “inactive”.

Q: Which outcome does the source give for `c1ccc(-c2cccc(-c3ccccc3)c2)cc1` here?
A: Its outcome is “inactive”.

Q: Which outcome does the source give for `C=C(C)C(=O)OCC(CC)CCCC` (stereo not given) here?
A: Its outcome is “inactive”.

Q: With `Cc1cccc(N=Nc2ccc(N(C)C)cc2)c1` as the compound, how does the outcome read?
A: Its outcome is “inactive”.

Q: With `O=C(NC(=O)c1c(F)cccc1F)Nc1cc(Cl)c(F)c(Cl)c1F` as the compound, how does the outcome read?
A: Its outcome is “inactive”.

test system: not listed separately; experiment: TOX21_p53_BLA_p3_viability: Viability Assessment in the Tox21 HCT-116 p53 Agonism Beta-lactamase Assay, Phase 3 (AID 2283593);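 note: cells exposed to compound for 16 h before reading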
Procedure, shortened: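 HCT116 cells, 4000/well, dosed 5 h after plating by pin transfer (217-fold dilution from DMSO stock) and incubated 16 h at 37C, 5% CO2. Viability read as ATP luminescence with CellTiter-Glo after 30 min at room temperature.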

Q: With `c1ccc2c(c1)Oc1ccccc1O2` as the compound, how does the outcome read?
A: The outcome was “inactive”.

Q: For `CCC[CH2][Sn]([Cl])([Cl])[CH2]CCC`, which AC50 is on record?
A: The AC50 was 2.47 µM (active) and 1.79 µM (active).

Q: With `O=C=Nc1ccc(Cl)cc1` as the compound, how does the outcome read?
A: Its outcome is “inactive”.

Q: With `CCCCC(CC)C(=O)Cl` (stereo not given) as the compound, how does the outcome read?
A: The outcome was “inactive”.

Q: Which outcome does the source give for `Nc1ccc(Br)cc1` here?
A: Its outcome is “inactive”.

Q: With `O=C(NC(=O)c1c(F)cccc1F)Nc1cc(Cl)c(F)c(Cl)c1F` as the compound, how does the outcome read?
A: Its outcome is “inactive”.

Q: For `CC(C=O)Cc1ccc2c(c1)OCO2` (stereo not given), which outcome is on record?
A: Its outcome is “inactive”.

target: Cellular tumor antigen p53 (Homo sapiens) (UniProt P04637); experiment: TOX21_p53_BLA_p3_ratio: Tox21 HCT-116 p53 Agonism Beta-lactamase Assay, Ratio, Phase 3 (AID 2283596)
Procedure, shortened: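 HCT116 p53-bla cells (4000/well) given compound in DMSO (217-fold dilution) after 5 h, incubated 16 h at 37C. CCF4-AM substrate 2 h at room temperature; 460/530 nm emission ratio, gain fitted against DMSO.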

Q: What does the source list for `c1ccc2c(c1)Oc1ccccc1O2`?
A: AC50: 86.4 µM (active); outcome: inactive

Q: Which outcome does the source give for `OC[P+](CO)(CO)CO` here?
A: Its outcome is “inactive”.

Q: With `CC(C)=CC1C(C(=O)OCc2cccc(Oc3ccccc3)c2)C1(C)C` (stereo not given) as the compound, how does the outcome read?
A: Its outcome is “inactive”.

Q: Which outcome does the source give for `O=NN1CCCCCC1` here?
A: Its outcome is “inactive”.

Q: Which AC50 does the source give for `CCC[CH2][Sn]([Cl])([Cl])[CH2]CCC` here?
A: Its AC50 is 19.6 µM (active) and 20.1 µM (active).

Q: With `O=C=Nc1ccc(Cl)cc1` as the compound, how does the outcome read?
A: Its outcome is “inactive”.

Q: With `OCCCCO` as the compound, how does the outcome read?
A: The outcome was “inactive”.

Q: Which outcome does the source give for `CC(c1ccc(O)cc1)c1ccc(O)cc1` here?
A: The outcome was “inactive”.

Q: Which outcome does the source give for `CCCCC(CC)C(=O)Cl` (stereo not given) here?
A: Its outcome is “inactive”.

Q: Which outcome does the source give for `c1ccc(-c2cccc(-c3ccccc3)c2)cc1` here?
A: Its outcome is “inactive”.

Q: Which outcome does the source give for `Nc1ccc(Br)cc1` here?
A: Its outcome is “inactive”.

Q: With `C=C(C)C(=O)OCC(CC)CCCC` (stereo not given) as the compound, how does the outcome read?
A: Its outcome is “inactive”.

Q: With `O=[N+]([O-])c1cc([As](=O)(O)O)ccc1O` as the compound, how does the outcome read?
A: The outcome was “inactive”.

Q: For `Cc1cccc(N=Nc2ccc(N(C)C)cc2)c1`, which outcome is on record?
A: Its outcome is “inactive”.

Q: Which outcome does the source give for `O=C(NC(=O)c1c(F)cccc1F)Nc1cc(Cl)c(F)c(Cl)c1F` here?
A: Its outcome is “inactive”.

Q: Which outcome does the source give for `CC(C=O)Cc1ccc2c(c1)OCO2` (stereo not given) here?
A: Its outcome is “inactive”.

test system: not listed separately; experiment: TOX21_p53_BLA_p4_viability: Viability Assessment in the Tox21 HCT-116 p53 Agonism Beta-lactamase Assay, Phase 4 (AID 2283597);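 note: hits lower the luminescence signal meaning cytotoxicity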
Procedure, shortened: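 HCT116 p53-bla cells (4000/well) rested 5 h at 37C, then received compounds in DMSO (217-fold dilution) for 16 h at 37C, 5% CO2. CellTiter-Glo was added after the CCF4-AM read, and luminescence was read after 30 min at room temperature.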

Q: For `c1ccc2c(c1)Oc1ccccc1O2`, which outcome is on record?
A: Its outcome is “inactive”.

Q: Which outcome does the source give for `CC(C)C(C)(N)C#N` (stereo not given) here?
A: The outcome was “inactive”.

Q: Which outcome does the source give for `CC(C)=CC1C(C(=O)OCc2cccc(Oc3ccccc3)c2)C1(C)C` (stereo not given) here?
A: The outcome was “inactive”.

Q: Which AC50 does the source give for `CCC[CH2][Sn]([Cl])([Cl])[CH2]CCC` here?
A: Its AC50 is 2.06 µM (active) and 3.45 µM (active).

Q: Which outcome does the source give for `O=C=Nc1ccc(Cl)cc1` here?
A: The outcome was “inactive”.

Q: Which outcome does the source give for `CCCCOC(=O)COC(=O)c1ccccc1C(=O)OCCCC` here?
A: The outcome was “inactive”.

Q: For `OCCCCO`, which outcome is on record?
A: Its outcome is “inactive”.

Q: Which outcome does the source give for `CC(C)(c1ccccc1)c1cc(-n2nc3ccccc3n2)c(O)c(C(C)(C)c2ccccc2)c1` here?
A: Its outcome is “inactive”.

Q: For `O=C(Cc1ccccc1)OCCc1ccccc1`, which outcome is on record?
A: Its outcome is “inactive”.

Q: With `c1ccc(-c2cccc(-c3ccccc3)c2)cc1` as the compound, how does the outcome read?
A: The outcome was “inactive”.

Q: For `Nc1ccc(Br)cc1`, which outcome is on record?
A: Its outcome is “inactive”.

Q: With `C=C(C)C(=O)OCC(CC)CCCC` (stereo not given) as the compound, how does the outcome read?
A: Its outcome is “inactive”.

Q: Which outcome does the source give for `Cc1cccc(N=Nc2ccc(N(C)C)cc2)c1` here?
A: The outcome was “inactive”.

Q: With `O=C(NC(=O)c1c(F)cccc1F)Nc1cc(Cl)c(F)c(Cl)c1F` as the compound, how does the outcome read?
A: The outcome was “inactive”.

Q: With `CC(C=O)Cc1ccc2c(c1)OCO2` (stereo not given) as the compound, how does the outcome read?
A: Its outcome is “inactive”.
